{
  "source": "PubChem BioAssay (EPA / NIEHS)",
  "note": "The source made the active and inactive calls. The calls were made as follows: active = hit-call score of the fitted dose curve at least 0.9, where 1 is the maximum; inactive = score below 0.9.",
  "data": [
    {"read-out": "CD38, CD38 (gene 952)", "experiment": "BSK_SAg_CD38: BioMAP Diversity Plus: SAg Assay for CD38 Biomarker Activity (AID 2283087)", "conditions": "primary human HUVEC with PBMC; actives raise or lower the signal", "procedure": "BSK_SAg is a cell-based, multiplexed-readout assay that uses umbilical vein endothelium and peripheral blood mononuclear cells, a human vascular primary cell co-culture, with measurements taken at 24 hours after chemical dosing in a 96-well plate.BSK_SAg_CD38 is one of 10 assay component(s) measured or calculated from the BSK_SAg assay. It is designed to make measurements of enzyme-linked immunosorbent assay, a form of binding reporter, as detected with fluorescence intensity signals by Enzyme-linked immunosorbent assay technology.Data from the assay component BSK_SAg_CD38 was analyzed into 1 assay endpoint. This assay endpoint, BSK_SAg_CD38, was analyzed with bidirectional fitting relative to DMSO as the negative control and baseline of activity. Using a type of binding reporter, gain or loss-of-signal activity can be used to understand changes in the signaling as they relate to the gene CD38. Furthermore, this assay endpoint can be referred to as a primary readout, because this assay has produced multiple assay endpoints where this one serves a signaling function. To generalize the intended target to other relatable targets, this assay endpoint is annotated to the cytokine intended target family, where the subfamily is other cytokine.\nThe levels of cell surface (or secreted, indicated by the prefix \"s\") biomarker endpoints were measured by ELISA. Overt cytotoxicity to cells in confluent adherent cultures (all systems other than the BT system) was assessed by measuring total protein levels using sulforhodamine B (SRB) staining in parallel cultures at the time of biomarker measurements, indicated as SRB endpoints. For proliferation assays for adherent cell types, individual cell types are cultured at sub-confluence and relative cell numbers quantified by SRB staining at time points optimized for each system (48 h: 3C and CASM3C systems; 72 h: BT and HDF3CGF systems; 96 h: SAg system). SRB was performed by staining cells with 0.1% SRB after fixation with 10% TCA and reading wells at 560 nm.Viability and proliferation of PBMC (T cells) was quantified by Alamar Blue reduction for the SAg and BT systems. For PBMC viability (referred to as PBMC Cytotoxicity within the assay endpoint names), cells were plated (75,000/well in a 96-well plate) and then chemical samples added for 1 h before addition of activators, SEB and TSST-1 (20 ng/mL final concentration each). Cells were incubated for 90 h. Then, Alamar Blue (20 uL/well) (Invitrogen, Cat DAL1100) was added for 6 h, and the plates were read with a fluorescence microplate reader at 546/580 nm (excitation/emission). For PBMC proliferation, cells were plated and activated as above but incubated for only 16 h prior to addition of Alamar Blue. Plates were read after 6 h.", "values": [
      {"smiles": "CC(=O)OCC(COC(C)=O)OC(C)=O", "outcome": "inactive"},
      {"smiles": "O=C(O)CN(CC(=O)O)CC(=O)O", "outcome": "inactive"},
      {"smiles": "CS(=O)(=O)c1ccc([C@@H](C[C@H]2CCC(=O)C2)C(=O)Nc2cnccn2)cc1Cl", "outcome": "inactive"},
      {"smiles": "O=C1c2c(O)cccc2Cc2cccc(O)c21", "outcome": "inactive"},
      {"smiles": "OCC(CO)n1cnc(-c2ccc(F)cc2)c1-c1ccnc(Oc2ccccc2)n1", "outcome": "inactive"},
      {"smiles": "CCCCC(CC)CO", "note": "(stereo not given)", "outcome": "inactive"},
      {"smiles": "Oc1ccc(O)cc1", "AC50": "36.5 µM (active)"},
      {"smiles": "CCCCCCCCCCCCCCCCO", "outcome": "inactive"},
      {"smiles": "CC(C)COC(=O)CCCCC(=O)OCC(C)C", "outcome": "inactive"},
      {"smiles": "Oc1ccccc1O", "outcome": "inactive"},
      {"smiles": "OCC(O)CO", "outcome": "inactive"},
      {"smiles": "C=CCCCCCCCCCCCC", "outcome": "inactive"},
      {"smiles": "CCCC[C@H]1CN(CC2CCOCC2)C(=O)OC12CCN(C1(C)CCN(C(=O)c3c(C)ncnc3C)CC1)CC2", "outcome": "inactive"},
      {"smiles": "O=[Si]=O", "outcome": "inactive"},
      {"smiles": "C=CCc1ccc(OC)c(OC)c1", "outcome": "inactive"},
      {"smiles": "O=C1NC(=O)C(c2ccccc2)(c2ccccc2)N1", "outcome": "inactive"},
      {"smiles": "Cn1cnc2c1c(=O)[nH]c(=O)n2C", "outcome": "inactive"},
      {"smiles": "C/C=C/C=C/C(=O)O", "outcome": "inactive"},
      {"smiles": "CC(=O)O[C@]1(C(C)=O)CC[C@H]2[C@@H]3C=C(Cl)C4=CC(=O)[C@@H]5C[C@@H]5[C@]4(C)[C@H]3CC[C@@]21C", "outcome": "inactive"},
      {"smiles": "CCN(CC)CCOc1ccc(C(=C(Cl)c2ccccc2)c2ccccc2)cc1", "AC50": "8.84 µM (active)"},
      {"smiles": "COC(=O)CCCC(=O)OC", "outcome": "inactive"},
      {"smiles": "Cc1ccc(C(C)(C)C)c(O)c1", "outcome": "inactive"},
      {"smiles": "CC(=O)OC1CC(C)OC(C)O1", "note": "(stereo not given)", "outcome": "inactive"},
      {"smiles": "CN(C)CCCN(C)CCCN(C)C", "outcome": "inactive"},
      {"smiles": "CC(C)c1cccc(C(C)C)c1NC(=O)NS(=O)(=O)c1cc(C(C)(C)O)co1", "outcome": "inactive"},
      {"smiles": "CCc1nc(N)nc(N)c1-c1ccc(Cl)cc1", "outcome": "inactive"},
      {"smiles": "NC1CCCCC1", "outcome": "inactive"},
      {"smiles": "CCCCCCCCCCCCCCOS(=O)(=O)O", "AC50": "20 µM (active)"},
      {"smiles": "CSc1ccc(Oc2ccc(S(N)(=O)=O)cc2CN(C)C)cc1C", "outcome": "inactive"},
      {"smiles": "O=C(O)c1cccnc1", "outcome": "inactive"},
      {"smiles": "Cc1occc(=O)c1O", "outcome": "inactive"},
      {"smiles": "Cc1cc(Cc2ccc(N)c(C)c2)ccc1N", "outcome": "inactive"},
      {"smiles": "O=C(NS(=O)(=O)/C=C/c1cccs1)c1ccc(F)cc1Br", "outcome": "inactive"},
      {"smiles": "CCCCc1nc2cccnc2n1Cc1ccc(-c2ccccc2-c2nnn[nH]2)cc1", "outcome": "inactive"},
      {"smiles": "O=C(O)c1[nH]n(-c2ccc(S(=O)(=O)O)cc2)c(=O)c1N=Nc1ccc(S(=O)(=O)O)cc1", "outcome": "inactive"},
      {"smiles": "CCCCCCC(CCCCCCCCCCC(=O)OCC(COC(C)=O)OC(C)=O)OC(C)=O", "note": "(stereo not given)", "outcome": "inactive"},
      {"smiles": "CC(=O)[C@@]1(O)CC[C@H]2[C@@H]3CCC4=CC(=O)CC[C@]4(C)[C@H]3CC[C@@]21C", "outcome": "inactive"},
      {"smiles": "O=C(Oc1ccccc1)c1cccc(C(=O)Oc2ccccc2)c1", "outcome": "inactive"},
      {"smiles": "COC(=O)[C@H]1[C@H]2C[C@@H]3c4[nH]c5cc(OC)ccc5c4CCN3C[C@H]2C[C@@H](OC(=O)c2cc(OC)c(OC)c(OC)c2)[C@@H]1OC", "AC50": "25.7 µM (active)"},
      {"smiles": "CC1=C(C)S(=O)(=O)CCS1(=O)=O", "outcome": "inactive"}
    ]}
  ]
}
